Compounds with a hit are over-represented: about 2.6% of the library has one in this group of screens.
Gli-Sufu block: Gli-Sufu pathway antagonists, primary screen, luciferase luminescence, Sufu-KO-LIGHT cells, uHTS; actives 0.74% (n = 340,000); Sufu-KO-LIGHT fibroblasts, Gli luciferase reporter luminescence; inhibition, % at 5 µM;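 active = inhibition above about 55%, limit read from the data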;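 note: 0% = DMSO-treated cells and 100% = wells with medium but no cells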
697 NFkB inh: inhibitors of PMA/ionomycin-induced NF-kB reporter, 697 cells, primary screen, B-cell NF-kB inhibitor project, cell-based, luminescence, uHTS. 697 B-cell NF-kB luciferase reporter, 16 h. inhibition, % at 4 µM. actives 0.33% (n = 330,000). AID 435022, 2010; in the data active = inhibition above about 35%
H9c2 protect: cardioprotection against H2O2-induced cell death, primary screen, uHTS, H9c2 cells, ATPLite luminescence; H9c2 cardiomyocytes, H2O2 injury protection, 2 h; protection from H2O2 cell death, % at 20 µM; actives 0.63% (n = 360,000); AID 588492, 2011;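 active = compounds giving at least 50% protection of heart cells from peroxide-induced death in the single-dose screen, raw or plate-pattern-corrected value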;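 note: 0% = DMSO wells with peroxide and 100% = DMSO wells without peroxide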
H9c2 TAG inh: inhibitors of triacylglycerol accumulation, primary screen, cell-based, uHTS, fluorescence, H9c2. actives 0.66% (n = 230,000). H9c2 cells, Nile Red lipid (TAG) fluorescence; cells loaded with 200 µM oleic acid. inhibition, % at 12.5 µM;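 active = pattern-corrected inhibition of lipid staining of at least 50% with the nuclear-stain viability signal not falling by more than 50%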;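 note: 0% = DMSO wells and 100% = triacsin C control wells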
Jurkat NFkB inh: inhibitors of induced NF-kB luciferase reporter, primary screen, TCR NF-kB activation inhibitor project, cell-based, luminescence, uHTS | actives 0.53% (n = 330,000) | AID 435003, 2010 | inhibition, % at 4 µM | Jurkat, PMA/ionomycin-induced NF-kB luciferase reporter; in the data active = inhibition above about 50%
COUP-TFII inh: NR2F2 transcriptional activity inhibitors, primary screen, cell-based, luciferase reporter, HEK293T, luminescence. HEK293T NGFI-A luciferase reporter. actives 0.7% (n = 370,000). inhibition, % at 8.6 µM. COUP transcription factor 2 (Homo sapiens), P24468;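 active = inhibition above a per-plate cutoff, mean inhibition of test wells between control levels plus 3 SD, cut at about 38% in these data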;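 note: cells cotransfected with COUP-TFII expression vector driving the NGFI-A reporter; 0% = median of COUP-TF2 test wells and 100% = reporter-only cells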
Target sequence (P24468 whole entry, looked up): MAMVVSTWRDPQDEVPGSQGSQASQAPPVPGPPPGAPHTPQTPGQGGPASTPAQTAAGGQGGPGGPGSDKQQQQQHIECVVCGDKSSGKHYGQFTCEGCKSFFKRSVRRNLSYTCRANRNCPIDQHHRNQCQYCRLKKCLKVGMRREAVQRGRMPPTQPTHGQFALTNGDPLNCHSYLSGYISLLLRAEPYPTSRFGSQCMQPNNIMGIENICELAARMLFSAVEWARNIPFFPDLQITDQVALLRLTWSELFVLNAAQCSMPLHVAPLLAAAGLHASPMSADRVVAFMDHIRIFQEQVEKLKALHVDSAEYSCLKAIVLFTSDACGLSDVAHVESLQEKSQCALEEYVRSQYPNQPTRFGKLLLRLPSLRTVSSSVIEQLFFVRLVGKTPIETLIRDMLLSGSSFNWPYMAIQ
697 NFkB conf: PMA/ionomycin-induced NF-kB reporter inhibitors, 697 retest, confirmation, B-cell NF-kB inhibitor project, cell-based, luminescence, single concentration | shares compounds with 697 NFkB inh | 697 B-cell NF-kB luciferase, 16 h | inhibition, % at 4 µM | actives 35% (n = 2,000) | AID 449746, 2010; in the data active = inhibition mostly above about 28%, no sharp cut-off; inactive = mostly below about 22%
Starred values were filed as active, the others as inactive; i = inactive; / = no result shown.

SMILES | Gli-Sufu block | 697 NFkB inh | H9c2 protect | H9c2 TAG inh | Jurkat NFkB inh | COUP-TFII inh | 697 NFkB conf
Oc1ccc(C[C@@H]2CNCCN2CCC23CC4CC(CC(C4)C2)C3)cc1 | 11.7 | 37.2* | 1.8 | 28.4 | 11.6 | -7.1 | -2.7
C[C@@H]1CCN(C2CC2)S(=O)(=O)c2c(cccc2N2CC[C@H](N(C)C)C2)O1 | / | / | / | / | / | -9.0 | /
CCC(=O)Nc1cccc2cccnc12 | -2.6 | 4.8 | 16.4 | -6.7 | 3.4 | -0.1 | /
Cc1nc2cc(-c3ccc(Cl)cc3)nn2c(C)c1CCC(=O)NC(C)c1ccc2c(c1)OCCO2 (stereo not drawn) | 22.8 | 37.0* | -5.9 | 23.3 | 34.1 | 26.4 | 27.5*
COC(=O)C1CN(Cc2ccc(F)cc2)CCS(=O)(=O)N1Cc1ccc(OC)cc1 (stereo not drawn) | / | / | / | / | / | 5.2 | /
COc1ccc(C(=O)N/N=C/c2ccc(OC)c(CN3CCCc4ccccc43)c2)cc1 | 1.6 | 44.4* | 3.7 | / | -3.2 | -0.9 | 28.9*
COc1cc(C2C(C#N)=C(N)Oc3cc(N)ccc32)cc(OC)c1OC (stereo not drawn) | 55.5* | 39.4* | 6.6 | 65.0* | 44.6 | -13.7 | 44.7*
CNC(=S)N/N=C/c1cn(CCOc2ccccc2OC)c2ccccc12 | 21.3 | 35.3* | -8.6 | 30.4 | -13.4 | -21.0 | 14.9
Cc1ccc(C)c(NC(=O)CN2C(=O)CCSc3ccccc32)c1 | / | / | / | / | / | 17.5 | /
CN(C)CCCN(C(=O)c1ccc(S(=O)(=O)N2CCc3ccccc32)cc1)c1nc2ccc(F)cc2s1 | 19.5 | 8.5 | -16.6 | -9.8 | -2.0 | -1.3 | /
Cc1cc(=O)[nH]c(SCC(=O)Nc2cccc(Cl)c2F)n1 | / | / | / | / | / | 8.2 | /
NC(=O)CC(NC(=O)c1ccccc1)c1ccc(N2CCCCCCC2)c([N+](=O)[O-])c1 (stereo not drawn) | 36.4 | -4.1 | -11.0 | 22.6 | 4.5 | -4.6 | /
COc1ccc(-n2c(COc3ccc(C)cc3)nnc2SCC(=O)c2ccc(-c3ccccc3)cc2)cc1 | / | / | / | / | / | 7.9 | /
Cc1ccccc1NC(=O)c1nnn(-c2ccc3c(c2)OCCO3)c1N | -109.5 | -155.2 | -14.4 | / | -119.7 | -34.3 | /
C=CCN1[C@@H](CC(C)C)COc2cc(F)ccc2S1(=O)=O | / | / | / | / | / | 3.5 | /
COc1ccc(Cn2nc(C(=O)O)c3ccccc3c2=O)cc1F | -12.6 | -8.2 | 35.1 | / | 3.4 | 3.7 | /
Cc1ccc(C=Nn2c(-c3n[nH]c4c3CCC4)n[nH]c2=S)o1 | / | / | / | / | / | -11.3 | /
COc1ccccc1/C=C1\SC(=S)N(CCC(=O)Nc2cccc(O)c2)C1=O | 20.2 | 35.2* | 9.6 | / | -12.4 | 8.2 | 31.1*
CC(=O)C1=C(C)N(Cc2ccc(Br)cc2)C(=S)NC1c1cccc(F)c1 (stereo not drawn) | / | / | / | / | / | 10.4 | /
O=C(OC12CCCN(C1)/C(=C/c1cccc(Cl)c1)C2)c1ccno1 (stereo not drawn) | / | / | / | / | / | 8.6 | /
Cc1ccc(-n2ncc3c(SCc4ccccn4)ncnc32)c(C)c1 | -2.4 | i | -16.1 | -26.5 | -78.0 | -76.9 | i
O=[N+]([O-])c1ccn(-c2nc(-c3ccccc3)cc(C(F)(F)F)n2)n1 | -7.8 | 38.9* | 1.0 | -5.1 | -10.8 | -17.1 | 2.6
CCOC(=O)c1c(NC(=O)N/N=C/c2ccccc2OCC)sc(C(C)=O)c1C | 6.9 | / | -12.4 | / | / | 5.0 | /
CCN(CC)CCNC1=NCCn2c1cc1cc(OC)ccc12 | 14.6 | -18.6 | 11.8 | 15.7 | -18.4 | 5.8 | /
O=C(CN1CCN(C(=O)CNC(=O)c2ccc3c(c2)OCO3)CC1)Nc1ccccc1Cl | -6.7 | -17.9 | -2.6 | 3.4 | -0.5 | -14.0 | /
SMILES | Gli-Sufu block | 697 NFkB inh | H9c2 protect | H9c2 TAG inh | Jurkat NFkB inh | COUP-TFII inh | 697 NFkB conf
CCOC(=O)c1nn(-c2ccccc2)c(C#N)c1NC(=O)c1nn(CC)cc1Br | 22.8 | 37.0* | 16.6 | / | 13.0 | 25.0 | 40.2*
Nc1nc2ccc(Cl)cc2c2nc(-c3ccco3)nn12 | / | 35.9* | / | / | 15.0 | / | 28.4*
COc1ccc(C=Nn2c(-c3ccc(F)cc3)n[nH]c2=S)cc1OCc1ccccc1 | / | / | / | / | / | 0.1 | /
O=C(NNC1CC(=O)N(c2ccc(Br)cc2)C1=O)c1cccs1 (stereo not drawn) | 2.3 | 26.1 | 2.5 | 9.7 | 15.5 | -31.4 | /
COCCNC(=O)c1cc(-c2ccc(-c3ccccc3)cc2)nc2ccccc12 | 7.7 | i | -9.6 | 5.6 | -83.3 | -48.0 | i
CC(C)NC(=O)c1ccc2c(=O)n(C3CCCC3)c(=S)[nH]c2c1 | 8.0 | 11.0 | 4.5 | -8.0 | -10.1 | -4.0 | /
CCc1ccc(-c2nc(CSCC(=O)NC3CC3)c(C)o2)cc1 | 79.6* | 96.9* | -6.9 | / | -8.3 | 21.7 | 92.8*
Cc1ccn2c(C(=O)c3ccc(Cl)cc3)cnc2c1 | -85.5 | -259.4 | -5.1 | 10.9 | -147.2 | -25.5 | -145.4
Nc1ncnc2c1ncn2[C@@H]1O[C@H](C(=O)N[C@@H](CCc2ccccc2)C(=O)N2CCN(CC(=O)N3CCCC3)CC2)[C@@H](O)[C@H]1O | / | / | / | / | / | -16.2 | /
COC(=O)C1=C(C)N(C)C(=NCc2ccc3c(c2)OCO3)NC1c1cccc(Cl)c1 (stereo not drawn) | / | / | / | / | / | -7.0 | /
O=C(NC[C@@H]1CCCO1)c1cccc2c1C(=O)c1ccc(Cl)cc1S2(=O)=O | 7.4 | 13.3 | 3.7 | -1.9 | 12.5 | 2.9 | /
C[C@H]1CN=C(N(C)C)N1CCCCc1ccccc1 | 2.3 | 0.2 | -9.3 | 2.9 | 1.3 | 2.9 | /
CCc1ccc(C(=O)Nc2ccc(OC)c(S(=O)(=O)N3CCOCC3)c2)cc1 | -3.4 | 1.3 | 5.2 | 5.4 | -10.8 | 15.1 | /
COc1ccc(-c2c(NC(=O)C(C)C)n(C)c3ccccc3c2=O)cc1 | 3.8 | 19.8 | 2.9 | / | 13.8 | -16.9 | /
COc1cc(NC(=O)C2CCCN(S(=O)(=O)c3ccc(C)c(C)c3)C2)cc(OC)c1 (stereo not drawn) | / | / | / | / | / | 23.8 | /
COc1cc(-c2ccc(NC(=O)NC3CC3)c(OC)c2)ccc1NC(=O)NC1CC1 | / | -299.1 | / | / | -32.0 | -45.3 | -5.4
COc1ccccc1/C=C1\SC(=S)N(CCC(=O)Nc2cc(C)on2)C1=O | 14.1 | 50.6* | 4.3 | / | 0.7 | 14.0 | 37.5*
